Source: PubChem (National Center for Advancing Translational Sciences (NCATS))
The sample as a whole holds a higher share of hits than the screen did.
Pf Dd2 growth = blocks in vitro growth of P. falciparum Dd2 | P. falciparum Dd2 growth, SYBR Green, 72 h | Potency, µM (titrated, usually from 28.9 µM), for the others: at the top dose activity, negative = inhibition, actives largely listed as inhibitors | 120,000 compounds, 4.3% hits; active means well fitted inhibition curve with a large enough effect;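 further: plate controls were DMSO vehicle for no effect and reference drug for full effect; nearly all actives have a fitted effect of over 65% in size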
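Infected erythrocytes (Dd2, 0.3% parasitemia, 2.5% hematocrit final) are added to compound in RPMI-1640/Albumax II medium, grown 72 h at 37C in low oxygen, then lysed with saponin/Triton-X containing SYBR Green and read by fluorescence.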
Active calls of the source: *; i = inactive; [ ] = remark or other dose. Potency means the concentration at half of the fitted maximal effect.

SMILES	Pf Dd2 growth
CCCCn1c(NCc2cc(Cl)ccc2O)nc2ccccc21	3.2µM*
NC(=O)CCNC(=O)[C@@H]1C[C@@H](NS(=O)(=O)c2cccs2)CCN1C(=O)COCC(=O)O	6%
COc1ccccc1-c1cn2c(n1)CO[C@@H](CNC1CCCC1)C2	i
CCOc1ccc(CCNC(=O)c2cc3c(=O)n(C)c4ccccc4c3s2)cc1OCC	i
O=C1CC[C@@H](C(=O)N2CCc3onc(C(c4ccccc4)c4ccccc4)c3C2)N1	i
CC1CCN(C(=O)CC(c2ccc(Cl)cc2)c2cn(C)c3ccccc23)CC1 (centres undefined)	7.9µM*
COc1ccc(-c2cc(N3CCCC(NC(=O)c4cc(C)cc(C)c4)C3)n[nH]2)cc1 (centres undefined)	8.9µM*
CN(C)c1ccc(C(=O)NC[C@H]2O[C@@H](CO)[C@@H](O)[C@H]2N2CCN(c3ccccn3)CC2)cc1	-17%
COc1ccc(CN2CCOC[C@H](OC)C2)cn1	5%[44.1 µM]
CCn1cc(CN(C)C2CCc3nn(CC4CC4)c(=O)n3CC2)c(C)n1 (centres undefined)	2%
Cc1cnc(C(=O)NC2C[C@H]3CC[C@@H](C2)N3C(=O)c2cc(F)ccc2F)cn1 (some centres undefined)	-10%
C=CCNC(=O)N[C@H]1C[C@@H](C(=O)N[C@@H](CCS(C)(=O)=O)C(N)=O)N(C(=O)CSC)C1	4%
Cc1nc(CN2Cc3nc(-c4cnn(Cc5ccccc5)c4)ccc3OCC2=O)cs1	10µM*
CCn1ccc2cc(S(=O)(=O)N3CCC(C(=O)NCc4ccc(F)cc4)CC3)ccc21	13%
CCOC(=O)c1ccc(NC(=O)c2c(NCc3ccc(OC)c(OC)c3OC)sc3c2CCC(C)C3)cc1 (centres undefined)	10µM*
CCn1c2c(c(=O)n3ncc(C(=O)Nc4ccc(C(=O)OC)cc4)c13)CN(Cc1ccc(OC)cc1)CC2	10µM*
CCCOc1ccc(C2c3c(-c4c(C)cc(C)cc4O)n[nH]c3C(=O)N2CCO)cc1 (centres undefined)	i
CCC(Cn1cnc(-c2ccccc2)c1-c1ccc(C#N)cc1)N1CCN(C)CC1 (centres undefined)	8.9µM*
Cc1ccc(CNC(=O)c2cc3cn(C(C)C)cc3s2)cc1	-11%
Cc1ccc(F)cc1CN1CCOc2cc([S+](N)(=O)[O-])ccc2C1	-21%[44.1 µM]
O=C(Nc1cccc(Cl)c1)c1c(NC(=O)C(F)(F)F)sc2c1CCCC2	13µM*
COC(=O)CNC(=O)C1CN(S(=O)(=O)c2cccnc2)CC12CCCCC2 (centres undefined)	-2%
CCCC(C)c1nnc(NC(=O)Cc2ccc(OC)cc2OC)s1 (centres undefined)	-21%
CN1[C@@H](CCC(=O)N2CCC(O)CC2)CNC(=O)[C@@H]2[C@H]1CCN2Cc1ccc(F)cc1	13%[44.1 µM]
COCCNc1oc(-c2ccccc2)nc1S(=O)(=O)c1ccc(Br)cc1	-13%
SMILES	Pf Dd2 growth
COc1ccc(CC(=O)N2CCC(c3n[nH]c(=O)n3Cc3ccc(OC)cc3)CC2)cc1	13µM*
Cc1ccc(CSC2=Nc3ccccc3C3=NC(CC(=O)NCc4cccs4)C(=O)N23)cc1 (centres undefined)	3.2µM*
COc1ccc(N2CCN(C(=O)CN3C(=O)NC4(CCC(C)CC4)C3=O)CC2)cc1 (centres undefined)	1%
c1ccc(Nc2c(-c3ccccc3)nc3ncccn23)cc1	i
O=C(c1ccc2c(c1)N(Cc1ccc(Cl)cc1)C(=O)c1ccccc1S2(=O)=O)N1CCC(Cc2ccccc2)CC1	-6%
c1cc(N2CCCCC2)ccc1-c1n[nH]c(C2CCOC2)n1 (centres undefined)	-24%
CC1=C[C@@H](CNC(=O)CCC(=O)O)[C@H](C(C)C)C[C@H]1Cc1nc2ccc(C)cc2[nH]1	3%[44.1 µM]
CC(C)CCNC(=O)c1cnc2n1CCN(Cc1ccc(C(C)C)cc1)CC2	-16%[44.1 µM]
CN1C(=O)[C@@H]2C[C@@H](O)CN2C2(CN(CC3CCCCC3)C2)C1=O	13%[44.1 µM]
O=C(NCC(F)(F)F)c1cc(C2CC2)nc2onc(C3CCCNC3)c12 (centres undefined)	2%
Cc1ccc(S(=O)(=O)N2CCCC(Cn3cnc4cccnc43)C2)c(C)c1 (centres undefined)	i
CNC(=O)[C@@H]1C[C@H](n2cc(CN(C)C(=O)Nc3ccccc3)nn2)CN1	-9%
CN(C)c1nc(-c2ccncc2)nc2c1CCN(C(=O)c1ccc(=O)[nH]c1)C2	-16%
O=C(CCn1ccc(=O)[nH]c1=O)N[C@H](c1ccccn1)C1CC(O)C1 (some centres undefined)	-14%
CCn1c(COc2ccc(C)nc2)nnc1C1CC(N)C1 (centres undefined)	-26%
COc1ccc(NC(=O)c2c(NCc3ccc(C)o3)sc3c2CCCCC3)c(OC)c1	11µM*
COc1ccc(C2C=C(c3ccc(Cl)cc3)Nc3nc(-c4ccc(Cl)cc4)nn32)cc1 (centres undefined)	0.1µM*
COc1ccccc1CNC(=O)c1ccc2c(c1)N(C)C1CCCCN1C2=O (centres undefined)	i
Cc1nn(CC(=O)NCc2ccc(N(C)C)cc2)c(=O)c2nc(C(C)C)sc12	i
CCCN1CCC(N2C[C@@H](CO)[C@H](c3nc(COC)no3)C2)CC1	19%
COc1ccc(C(=O)NC2CCN(c3cc(-c4ccccc4)[nH]n3)C2)c(OC)c1 (centres undefined)	4.5µM*
CCOC(=O)C1=CN(CC(=O)NCc2ccc(Cl)cc2)S(=O)(=O)N=C1C	35%
CC1CCN(c2nc3ccc(C(=O)NCc4ccccc4)cc3s2)CC1	-27%
OC1(CNCCc2nc(-c3cccnc3)n[nH]2)CNCCOC1 (centres undefined)	-18%
CCOc1ccccc1NC(=O)N1CCCC(c2noc(COc3ccccc3)n2)C1 (centres undefined)	5.6µM*
SMILES	Pf Dd2 growth
CCOC(=O)c1c(S(=O)(=O)N2CCCC(C(=O)Nc3cc(C)ccn3)C2)c(C)n(C)c1C (centres undefined)	i
Cc1nc(NCc2ccc(C(=O)N3CCCCC3)cc2)cc(C2CC(N)C2)n1 (centres undefined)	-6%
COc1cccc(C(=O)Nc2nc(-c3ccc(Br)cc3)ns2)c1	11%
O=C1c2cc(N3CCOCC3)nc(-c3cccc(O)c3)c2CN1CC(F)(F)F	2.8µM*
O=C1CC(c2ccccc2)N(C(=O)C2CC2)CCCCCCN1 (centres undefined)	-9%
CCOc1ccc(/C=C/C(=O)Nc2ccc3nc(N(CC)CC)cc(C)c3c2)cc1OC	1µM*
O=C(CN1C(=O)NC2(CCOCC2)C1=O)Nc1cc(F)cc(F)c1	45%
Cc1cccnc1CN1C[C@@H](F)[C@@H](OCc2nc3ccc(F)cc3[nH]2)C1	i
Cc1cccc(-n2c(-c3ccco3)nc3c(cnn3-c3ccccc3C)c2=O)c1	i
CN1Cc2nc(Nc3ccccc3F)ccc2OCC1=O	11%[44.1 µM]
O=C1c2c(nc(COc3ccc4c(c3)OCO4)n2Cc2ccccc2)NCCN1Cc1cccc(Cl)c1	-14%
O=C(NCCc1ccncc1)C1c2ccccc2C(=O)N(Cc2ccccc2)C12CCCC2 (centres undefined)	-29%
O=C(Cc1ccc(Cl)cc1)Nc1cccc(-c2nnc3n2CCCC3)c1	i
c1cncc(Nc2cc3c(cn2)CN(Cc2cccs2)CCN3)c1	0%[44.1 µM]
COc1cccc(NC(=O)Nc2cc(-c3cn4cccnc4n3)ccc2C)c1	i
COCCOc1cc(C)c2c(c1C)C[C@H](C(C)C(=O)N1CCC(O)CC1)CC2 (some centres undefined)	-5%[44.1 µM]
COC[C@@H]1CN(S(=O)(=O)c2ccccc2)C[C@H]1c1nc(C)no1	19%
CCOc1ccc(Nc2nc(Nc3ccc(OCC)cc3)nc(N3CCOCC3)n2)cc1	-15%
Cc1cccc(-c2noc([C@@H]3Cc4nc[nH]c4CN3Cc3ccc(C(=O)O)cc3)n2)c1	i
